# Source: PubChem BioAssay (Tox21)
# Values without a mark were called inactive. Inconclusive results are not listed. Where a call stands in place of a potency, no number is given. Calls of active or inactive are those of the source. Unless noted, the call rests on the fitted dose curve.
# Tests used:
# [1] = Nuclear factor erythroid 2-related factor 2/antioxidant responsive element (Nrf2/ARE) small molecule agonists: qHTS cell viability counter screen in human keratinocytes (AID 1919968; active means well fitted curve in the direction sought with a large enough effect in the repeat runs; an effect the other way counts as inactive or inconclusive; further: nearly all actives have a fitted effect of over 55% in size)
# In short: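 Seed 1,500 KeratinoSens cells per well, then incubate 5 h at 37 C/5% CO2. Add compounds in DMSO and incubate 23 h. Add CellTiter-Fluor, wait 1 h and read fluorescence.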
# [2] = Nuclear factor erythroid 2-related factor 2/antioxidant responsive element (Nrf2/ARE) small molecule agonists: luciferase reporter gene qHTS assay in human keratinocytes (AID 1919969); further: nearly all actives have a fitted effect of over 35% in size; further: potency means the concentration at half of the fitted maximal effect
# [3] = biological target: Gonadotropin-releasing hormone receptor (Homo sapiens) (UniProt P30968); assay: Human gonadotropin-releasing hormone receptor (GnRHR) small molecule agonists, calcium flux assay in GnRHR-HEK293 cells (AID 1920063); further: nearly all actives have a fitted effect of over 35% in size
# In short: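 Cells: HEK293 stably expressing human GnRHR. Steps: overnight (18 h) culture, 1 h calcium dye loading at 37 C, compound addition, kinetic fluorescence read at 480/540 nm. Each compound tested at 15 concentrations in triplicate.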
# [4] = biological target: KiSS-1 receptor (Homo sapiens) (UniProt Q969F8); assay: Human kisspeptin (KISS1R) small molecule agonists, calcium flux assay in KISS1R-HEK293 cells (AID 1920064; active means well fitted curve in the direction sought with a large enough effect in the repeat runs; an effect the other way counts as inactive or inconclusive)
# In short: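 Cells plated and incubated 18 h; dye added, 1 h at 37 C; compounds in DMSO pinned in; signal read at 480/540 nm every second for 3 min. Each compound tested at 15 concentrations in triplicate.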
# [5] = G protein-coupled receptor (GPCR) small molecule agonists, calcium flux assay: HEK293 wild type cell line counter screen (AID 1920065)
# In short: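 Counter-screen of the Tox21 10K library for non-specific calcium release: dye-loaded cells received compounds in DMSO and were monitored by kinetic fluorescence (480/540 nm, 3 min). Fifteen concentrations, run in triplicate.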
# [6] = p53 small molecule agonists, cell-based qHTS assay with rat liver microsomes: qHTS cell viability counter screen (AID 1963580); further: nearly all actives have a fitted effect of over 45% in size
# In short: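 Intracellular ATP, by CellTiter-Glo luminescence, defines viability. HCT-116 p53RE-bla cells, 4,000 per well, were compound-treated in the presence of rat liver microsomes and NADPH for 16 h at 37 C.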
# [7] = p53 small molecule agonists, cell-based qHTS assay: qHTS cell viability counter screen (AID 1963581); further: nearly all actives have a fitted effect of over 45% in size
# In short: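 Cells: HCT-116 with p53 response element-driven beta-lactamase. Treatment: 16 h, 37 C, compounds in DMSO. Read: CellTiter-Glo luminescence after 30 min RT.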
# [8] = biological target: 5-hydroxytryptamine receptor 2A (Homo sapiens) (UniProt P28223); assay: 5-hydroxytryptamine receptor 2A (HTR2A) small molecule antagonists, cell-based qHTS assay (AID 1963586); further: nearly all actives have a fitted effect of over 45% in size
# In short: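 Antagonist-mode intracellular calcium assay: DOI (4 nM) added after 5 min compound pre-incubation at room temperature to dye-loaded HTR2A-CHO cells. Fluorescence followed for 3 min, sampled every second.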
# [9] = biological target: 5-hydroxytryptamine receptor 2A (Homo sapiens) (UniProt P28223); assay: 5-hydroxytryptamine receptor 2A (HTR2A) small molecule agonists, cell-based qHTS assay (AID 1963587); further: nearly all actives have a fitted effect of over 30% in size
# In short: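 Kinetic calcium-flux fluorescence (2 min, 1 sec intervals) after compound addition in agonist mode. HTR2A-CHO cells were cultured 18 h, then dye-loaded 1 h at 37 C.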
# [10] = biological target: Muscarinic acetylcholine receptor M1 (Homo sapiens) (UniProt P11229); assay: Cholinergic receptor muscarinic 1 (CHRM1) small molecule antagonists, cell-based qHTS assay (AID 1963588); further: nearly all actives have a fitted effect of over 40% in size
# In short: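 CHRM1-CHO calcium-flux assay, antagonist mode. Cells were seeded 18 h, dye-loaded 1 h at 37 C and given compound for 5 min at RT, then acetylcholine was added at 50nM. FDSS fluorescence was read 3 min; 15 concentrations, three runs.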
# [11] = biological target: Muscarinic acetylcholine receptor M1 (Homo sapiens) (UniProt P11229); assay: Cholinergic receptor muscarinic 1 (CHRM1) small molecule agonists, cell-based qHTS assay (AID 1963589); further: nearly all actives have a fitted effect of over 35% in size
# In short: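 Agonist-mode qHTS in CHO cells stably carrying human muscarinic M1. Intracellular calcium is tracked by fluorescence every second after compound transfer; each compound runs at 15 concentrations in three independent runs.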
# [12] = cAMP Responsive Elements (CRE) small molecule agonists, cell-based qHTS assay (AID 1963590)
# In short: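 Agonist mode qHTS in CRE-bla HEK 293T cells: compounds dosed from DMSO for 3 h at 37 C/5% CO2, followed by LiveBLAzer B/G FRET substrate for 2 h at room temperature.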
# [13] = cAMP Responsive Elements (CRE) small molecule antagonists, cell-based qHTS assay (AID 1963591; active means well fitted inhibition curve with a large enough effect in the signal ratio in the repeat runs, not every such curve was filed as active; the % refers to the signal ratio)
# In short: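 Antagonist mode: test compounds are co-incubated with the adenylyl cyclase activator NKH477 (0.25 uM final) on CRE-bla HEK293T cells for 3 h at 37 °C, followed by LiveBLAzer substrate loading.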
# [14] = biological target: Beta-2 adrenergic receptor (Homo sapiens) (UniProt P07550); assay: Adrenergic beta2 receptor (ADRB2) small molecule antagonists, cell-based qHTS assay (AID 1963592); further: series mostly up to about 92 µM; nearly all actives have a fitted effect of over 50% in size
# In short: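 Cells (CHO, stable ADRB2 overexpression) incubated 18-20hr at 37C; compounds added from DMSO; agonist mix (1nM isoproterenol, 100uM IBMX, 25uM Ro-20-1724) added; 0.5hr RT; d2-cAMP and anti-cAMP-cryptate added; 1hr RT; 665/615 nm read.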
# [15] = biological target: D(2) dopamine receptor (Homo sapiens) (UniProt P14416); assay: Dopamine D2 receptor (DRD2) small molecule agonists, cell-based qHTS assay (AID 1963594); further: nearly all actives have a fitted effect of over 35% in size
# In short: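 cAMP accumulation in DRD2-HEK293 cells measured by HTRF after 1 h detection; compounds added 10 min before NKH477 (200nM […]) forskolin-analogue stimulation, 30 min at room temperature, with Ro20-1724 present at 0.1 mM final.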
# [16] = biological target: D(2) dopamine receptor (Homo sapiens) (UniProt P14416); assay: Dopamine D2 receptor (DRD2) small molecule antagonists, cell-based qHTS assay (AID 1963595; active means well fitted inhibition curve with a large enough effect in the signal ratio in the repeat runs, with a control signal flat; the % refers to the signal ratio; further: potency means the concentration at half of the fitted maximal effect)
# In short: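 Stable D2 receptor HEK293 line, 24 h after seeding. Compound preincubated 10 min, then quinpirole (12 nM) with forskolin analogue NKH477 (200 nM), 30 min, room temperature. Detection by time-resolved FRET of cAMP.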
# [17] = p53 small molecule agonists, cell-based qHTS assay with human liver microsomes: qHTS cell viability counter screen (AID 1963579); further: nearly all actives have a fitted effect of over 45% in size; further: potency means the concentration at half of the fitted maximal effect
# In short: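 p53RE-bla cells, 4,000/well, dosed 5 hours after plating, with human liver microsomes (0.5 mg/mL final) plus NADPH (0.5 mg/mL final), 16 hours at 37 C. Viability read as CellTiter-Glo luminescence after 30 min at room temperature.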
# [18] = biological target: Beta-2 adrenergic receptor (Homo sapiens) (UniProt P07550); assay: Adrenergic beta2 receptor (ADRB2) small molecule agonists, cell-based qHTS assay (AID 1963593); further: potency means the concentration at half of the fitted maximal effect;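 on activation: CHO cells stably overexpressing human ADRB2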
# In short: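 CHO cells stably over-expressing ADRB2 were plated overnight at 37C, then dosed with compounds plus a stimulation mix containing 100uM IBMX and 25uM Ro-20-1724 for 0.5hr at room temperature. cAMP was measured by HTRF competition, 1hr.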
# Chain of 5-hydroxytryptamine receptor 2A (Homo sapiens) (P28223 whole entry, looked up): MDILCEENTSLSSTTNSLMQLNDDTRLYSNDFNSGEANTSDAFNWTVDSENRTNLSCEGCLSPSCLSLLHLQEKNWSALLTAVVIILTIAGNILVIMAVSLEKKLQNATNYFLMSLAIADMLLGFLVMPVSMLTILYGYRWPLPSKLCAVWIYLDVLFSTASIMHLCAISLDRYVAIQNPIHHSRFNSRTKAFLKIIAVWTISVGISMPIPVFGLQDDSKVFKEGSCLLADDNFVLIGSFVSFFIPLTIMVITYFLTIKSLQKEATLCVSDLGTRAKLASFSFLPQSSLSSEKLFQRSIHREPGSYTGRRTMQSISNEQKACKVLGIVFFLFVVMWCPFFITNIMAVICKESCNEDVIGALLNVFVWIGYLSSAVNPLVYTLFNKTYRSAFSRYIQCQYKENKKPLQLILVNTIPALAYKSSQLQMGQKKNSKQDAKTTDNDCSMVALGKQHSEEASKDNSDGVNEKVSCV
# Chain of Muscarinic acetylcholine receptor M1 (Homo sapiens) (P11229 whole entry, looked up): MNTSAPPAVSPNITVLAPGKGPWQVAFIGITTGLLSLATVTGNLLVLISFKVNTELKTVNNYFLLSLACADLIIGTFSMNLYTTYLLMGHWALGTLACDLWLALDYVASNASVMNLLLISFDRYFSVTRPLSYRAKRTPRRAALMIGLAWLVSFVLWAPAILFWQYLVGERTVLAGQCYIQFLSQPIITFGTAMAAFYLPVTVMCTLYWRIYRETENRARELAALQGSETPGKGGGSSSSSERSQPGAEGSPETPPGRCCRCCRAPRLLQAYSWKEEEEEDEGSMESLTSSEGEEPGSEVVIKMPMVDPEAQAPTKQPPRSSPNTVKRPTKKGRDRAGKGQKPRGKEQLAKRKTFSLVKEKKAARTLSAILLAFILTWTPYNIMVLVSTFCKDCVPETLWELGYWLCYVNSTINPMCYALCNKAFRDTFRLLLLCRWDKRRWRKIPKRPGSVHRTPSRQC
# Chain of Gonadotropin-releasing hormone receptor (Homo sapiens) (P30968 whole entry, looked up): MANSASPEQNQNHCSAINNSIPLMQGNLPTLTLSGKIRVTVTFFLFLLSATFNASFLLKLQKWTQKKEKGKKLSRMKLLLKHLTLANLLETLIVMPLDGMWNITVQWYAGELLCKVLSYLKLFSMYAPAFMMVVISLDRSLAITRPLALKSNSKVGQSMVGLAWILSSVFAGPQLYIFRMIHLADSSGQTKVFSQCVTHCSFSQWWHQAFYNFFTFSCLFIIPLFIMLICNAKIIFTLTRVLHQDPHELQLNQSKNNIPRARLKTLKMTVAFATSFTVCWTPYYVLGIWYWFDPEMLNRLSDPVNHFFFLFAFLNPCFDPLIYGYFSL
# Chain of D(2) dopamine receptor (Homo sapiens) (P14416 whole entry, looked up): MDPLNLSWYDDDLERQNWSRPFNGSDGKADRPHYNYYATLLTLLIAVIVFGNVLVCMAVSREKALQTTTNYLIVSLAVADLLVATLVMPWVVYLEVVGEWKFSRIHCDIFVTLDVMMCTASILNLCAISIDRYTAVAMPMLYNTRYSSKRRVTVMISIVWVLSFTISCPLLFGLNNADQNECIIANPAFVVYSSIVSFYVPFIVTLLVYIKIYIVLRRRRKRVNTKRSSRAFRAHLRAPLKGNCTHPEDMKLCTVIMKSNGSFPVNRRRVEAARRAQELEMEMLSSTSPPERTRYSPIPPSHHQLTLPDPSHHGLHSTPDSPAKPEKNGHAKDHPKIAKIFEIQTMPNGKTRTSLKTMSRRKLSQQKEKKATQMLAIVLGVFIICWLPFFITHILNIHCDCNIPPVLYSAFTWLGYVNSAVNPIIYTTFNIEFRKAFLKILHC
# Chain of KiSS-1 receptor (Homo sapiens) (Q969F8 whole entry, looked up): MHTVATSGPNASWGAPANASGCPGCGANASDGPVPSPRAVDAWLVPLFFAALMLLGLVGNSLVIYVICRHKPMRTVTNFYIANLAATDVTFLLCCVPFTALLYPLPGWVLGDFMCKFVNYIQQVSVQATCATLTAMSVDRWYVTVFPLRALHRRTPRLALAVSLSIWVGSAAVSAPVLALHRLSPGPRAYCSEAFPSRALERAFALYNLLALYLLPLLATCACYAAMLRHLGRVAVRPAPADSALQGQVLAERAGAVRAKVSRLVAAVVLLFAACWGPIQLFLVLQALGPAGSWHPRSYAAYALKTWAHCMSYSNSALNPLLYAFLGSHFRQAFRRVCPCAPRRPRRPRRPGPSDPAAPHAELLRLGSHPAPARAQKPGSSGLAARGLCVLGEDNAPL
# Chain of Beta-2 adrenergic receptor (Homo sapiens) (P07550 whole entry, looked up): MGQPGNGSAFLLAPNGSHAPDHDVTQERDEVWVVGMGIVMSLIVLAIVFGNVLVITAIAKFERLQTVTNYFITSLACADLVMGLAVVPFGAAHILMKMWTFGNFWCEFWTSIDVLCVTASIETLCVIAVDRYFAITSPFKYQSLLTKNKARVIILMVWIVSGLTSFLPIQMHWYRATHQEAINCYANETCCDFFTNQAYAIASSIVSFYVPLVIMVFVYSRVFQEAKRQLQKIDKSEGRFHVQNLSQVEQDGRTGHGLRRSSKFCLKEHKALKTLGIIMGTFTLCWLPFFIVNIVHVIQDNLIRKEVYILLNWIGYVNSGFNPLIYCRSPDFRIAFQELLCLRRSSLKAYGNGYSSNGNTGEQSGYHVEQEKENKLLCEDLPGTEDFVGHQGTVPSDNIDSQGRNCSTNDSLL
compound,measurement,setting,value
Cc1ccc(C)c([N+](=O)[O-])c1,Potency,[1],inactive
same,Potency,[2],inactive
same,Potency,[3],inactive
same,Potency,[4],inactive
same,Potency,[5],inactive
same,Potency,[6],inactive
same,Potency,[7],inactive
same,Potency,[8],inactive
same,Potency,[9],inactive
same,Potency,[10],inactive
same,Potency,[11],inactive
same,Potency,[12],inactive
same,Potency,[13],inactive
same,Potency,[14],inactive
same,Potency,[15],inactive
same,Potency,[16],inactive
OCCOc1cccc(OCCO)c1,Potency,[1],inactive
same,Potency,[2],inactive
same,Potency,[3],inactive
same,Potency,[4],inactive
same,Potency,[5],inactive
same,Potency,[17],inactive
same,Potency,[7],inactive
same,Potency,[9],inactive
same,Potency,[10],inactive
same,Potency,[11],inactive
same,Potency,[12],inactive
same,Potency,[13],inactive
same,Potency,[14],inactive
same,Potency,[15],inactive
same,Potency,[16],inactive
Clc1nc2ccccc2nc1Cl,Potency,[1],inactive
same,Potency,[2],55.1 µM (active)
same,Potency,[3],inactive
same,Potency,[4],inactive
same,Potency,[5],inactive
same,Potency,[6],inactive
same,Potency,[7],inactive
same,Potency,[8],inactive
same,Potency,[9],inactive
same,Potency,[10],inactive
same,Potency,[11],inactive
same,Potency,[12],inactive
same,Potency,[13],inactive
same,Potency,[14],inactive
same,Potency,[15],inactive
same,Potency,[16],inactive
C[C@H]1COc2c(C3(N)CC3)c(F)cc3c(=O)c(C(=O)O)cn1c23,Potency,[1],inactive
same,Potency,[2],inactive
same,Potency,[3],inactive
same,Potency,[4],inactive
same,Potency,[5],inactive
same,Potency,[17],inactive
same,Potency,[7],inactive
same,Potency,[8],inactive
same,Potency,[9],inactive
same,Potency,[10],inactive
same,Potency,[11],inactive
same,Potency,[13],inactive
same,Potency,[18],inactive
same,Potency,[15],inactive
same,Potency,[16],inactive
O=C(O)c1ccc(O)c(O)c1,Potency,[1],inactive
same,Potency,[2],inactive
same,Potency,[3],inactive
same,Potency,[4],inactive
same,Potency,[5],inactive
same,Potency,[17],inactive
same,Potency,[7],inactive
same,Potency,[9],inactive
same,Potency,[10],inactive
same,Potency,[11],inactive
same,Potency,[13],inactive
same,Potency,[14],inactive
same,Potency,[15],inactive
same,Potency,[16],inactive
CCCCOC(=O)CCC(C)=O,Potency,[1],inactive
same,Potency,[2],inactive
same,Potency,[3],inactive
same,Potency,[4],inactive
same,Potency,[5],inactive
same,Potency,[6],inactive
same,Potency,[7],inactive
same,Potency,[8],inactive
same,Potency,[9],inactive
same,Potency,[10],inactive
same,Potency,[11],inactive
same,Potency,[12],inactive
same,Potency,[13],inactive
same,Potency,[14],inactive
same,Potency,[15],inactive
same,Potency,[16],inactive
Cc1ccc(N)cc1O,Potency,[1],inactive
same,Potency,[2],24.3 µM (active)
same,Potency,[3],inactive
same,Potency,[4],inactive
same,Potency,[5],inactive
same,Potency,[17],40.8 µM (active)
same,Potency,[8],inactive
same,Potency,[9],inactive
same,Potency,[10],inactive
same,Potency,[11],inactive
O=C(c1ccccc1)c1ccc(O)cc1,Potency,[1],inactive
same,Potency,[2],inactive
same,Potency,[3],inactive
same,Potency,[4],inactive
same,Potency,[5],inactive
same,Potency,[6],inactive
same,Potency,[7],inactive
same,Potency,[8],inactive
same,Potency,[9],inactive
same,Potency,[10],inactive
same,Potency,[11],inactive
same,Potency,[13],inactive
same,Potency,[14],inactive
same,Potency,[15],inactive
same,Potency,[16],inactive
O=S1(=O)CCCC1,Potency,[1],inactive
same,Potency,[2],inactive
same,Potency,[3],inactive
same,Potency,[4],inactive
same,Potency,[5],inactive
same,Potency,[17],inactive
same,Potency,[7],inactive
same,Potency,[8],inactive
same,Potency,[9],inactive
same,Potency,[10],inactive
same,Potency,[11],inactive
same,Potency,[12],inactive
same,Potency,[13],inactive
same,Potency,[14],inactive
same,Potency,[15],inactive
same,Potency,[16],inactive
COc1ccc(OC)c(Cl)c1,Potency,[1],inactive
same,Potency,[2],inactive
same,Potency,[3],inactive
same,Potency,[4],inactive
same,Potency,[5],inactive
same,Potency,[6],inactive
same,Potency,[7],inactive
same,Potency,[8],inactive
same,Potency,[9],inactive
same,Potency,[10],inactive
same,Potency,[11],inactive
same,Potency,[12],inactive
same,Potency,[13],inactive
same,Potency,[14],inactive
same,Potency,[18],inactive
same,Potency,[15],inactive
same,Potency,[16],inactive
c1cc[c]([Bi]([c]2ccccc2)[c]2ccccc2)cc1,Potency,[1],inactive
same,Potency,[2],4.86 µM (active)
same,Potency,[3],inactive
same,Potency,[4],inactive
same,Potency,[5],inactive
same,Potency,[17],inactive
same,Potency,[7],inactive
same,Potency,[8],inactive
same,Potency,[9],inactive
same,Potency,[10],inactive
same,Potency,[11],inactive
same,Potency,[18],1.72 µM (active)
same,Potency,[15],inactive
same,Potency,[16],9.69 µM (active)
COc1cc(C(C)C)c2c(c1)S(=O)(=O)N(COc1cc(=O)n3cccc(OCCN4CCCCC4)c3n1)C2=O,"activity change, negative = cytotoxicity",[1],-10.3% [at 19 µM]
same,Potency,[2],2.91 µM (active)
same,activity change,[3],"-0.424% [at 11.8 µM, active compounds read high]"
same,activation,[4],-3.13% [at 15.8 µM]
same,activation,[5],1.49% [at 11.8 µM]
same,"activity change, negative = cytotoxicity",[6],-0.988% [at 13.5 µM]
same,"activity change, negative = cytotoxicity",[7],-1.9% [at 13.5 µM]
same,"activity, negative = inhibition",[8],4.6% [at 12.7 µM]
same,activation,[9],-1.78% [at 15.9 µM]
same,"activity, negative = inhibition",[10],-3.39% [at 12.6 µM]
same,activation,[11],-0.958% [at 15.8 µM]
same,activation,[15],-15.5% [at 19 µM]
CCOc1ccc(C(=O)OCCN(CC)CC)cc1,Potency,[1],inactive
same,Potency,[2],inactive
same,Potency,[3],inactive
same,Potency,[4],inactive
same,Potency,[5],inactive
same,Potency,[17],inactive
same,Potency,[7],inactive
same,Potency,[8],inactive
same,Potency,[10],inactive
same,Potency,[11],inactive
same,Potency,[12],inactive
same,Potency,[13],inactive
same,Potency,[14],inactive
same,Potency,[18],inactive
same,Potency,[15],inactive
same,Potency,[16],inactive
CCCCCCCC/C=C\CCCCCCCC(=O)OCC,Potency,[1],inactive
same,Potency,[2],inactive
same,Potency,[3],inactive
same,Potency,[4],inactive
same,Potency,[5],inactive
same,Potency,[6],inactive
same,Potency,[7],inactive
same,Potency,[8],inactive
same,Potency,[9],inactive
same,Potency,[10],inactive
same,Potency,[11],inactive
same,Potency,[12],inactive
same,Potency,[13],inactive
same,Potency,[14],inactive
same,Potency,[15],inactive
same,Potency,[16],inactive
N#CCCOCCOCCC#N,Potency,[1],inactive
same,Potency,[2],inactive
same,Potency,[3],inactive
same,Potency,[4],inactive
same,Potency,[5],inactive
same,Potency,[17],inactive
same,Potency,[7],inactive
same,Potency,[8],inactive
same,Potency,[9],inactive
same,Potency,[10],inactive
same,Potency,[11],inactive
same,Potency,[12],inactive
same,Potency,[14],inactive
same,Potency,[18],inactive
same,Potency,[15],inactive
